Over roughly 81,000 sequences, “one-hybrid fitness for binding NBS DNA” has its median near -0.1; the highest 2% begin near 0.36. Shown is part of a subset that was picked to be rich in the highest values.
B1: Caulobacter ParB omega fusion; a variant is named by its letters at X, in order, B8GW30 (parent)
chain: MESVVVGEPGMSEGRRGLGRGLSALLGEVDAAPAQAPGEQLGGSREAPIEILQRNPDQPRRTFREEDLEDLSNSIREKGVLQPILVRPSPDTAGEYQIVAGERAWRAAQRAGLKTVPIMVRELDDLAVLEIGIIENVQRADLNVLEEALSYKVLMEKFERTQENIAQTIGKSXSHVANXMRLLXLPDEVQSYLVSGELTAXHARAIAAAADPVALAKQIIEGGLSVRETEALARKAPNLSAGKSKGGRPPRVKDTDTQALESDLSSVLGLDVSIDHRGSTGTLTITYATLEQLDDLCNRLTRGI

Variants of: B1
Test: one-hybrid fitness for binding NBS DNA (the Noc-binding site; scaled: cognate 1, non-cognate 0); higher = stronger binding
Conditions: with NBS DNA site
In short: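 Values were rescaled so that cognate is 1 and non-cognate is 0. Each is a fitness, the log change in a variant's read ratio to wild type from Illumina reads of plasmids before and after selection, with three replicate libraries pooled and variants under 10 reads dropped. Selection of the Caulobacter ParB libraries, four specificity codons randomised, used E. coli USO with a HIS3 reporter, site 19 bp from the promoter, on M9-minus-histidine with 0.1 mM IPTG and 5 mM 3-AT for 48 hours at 37°C.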

Row | Variant | one-hybrid fitness for binding NBS DNA
1 | MMDT | ≤ 0.2
2 | HANR | ≤ 0.2
3 | IMHC | ≤ 0.2
4 | VAPN | ≤ 0.2
5 | GWLG | ≤ 0.2
6 | KQKS | ≤ 0.2
7 | FLVG | ≤ 0.2
8 | LDND | ≤ 0.2
9 | SIIL | ≤ 0.2
10 | AHHA | ≤ 0.2
11 | SHVW | ≤ 0.2
12 | CFRT | ≤ 0.2
13 | RYCP | ≤ 0.2
14 | RYYS | 0.371
15 | RYWS | ≤ 0.2
16 | RYHN | ≤ 0.2
17 | RYNS | 0.497
18 | RYIS | ≤ 0.2
19 | RYCS | 0.395
20 | RYDS | ≤ 0.2
21 | RYCH | ≤ 0.2
22 | RYHS | 0.441
23 | RYND | ≤ 0.2
24 | RYHD | ≤ 0.2
25 | EYQC | ≤ 0.2
26 | RKSA | 0.284

Row | Variant | one-hybrid fitness for binding NBS DNA
27 | PEMV | ≤ 0.2
28 | LCRH | ≤ 0.2
29 | YRHS | ≤ 0.2
30 | RYGT | 0.373
31 | RYHG | ≤ 0.2
32 | RYGN | ≤ 0.2
33 | RYHQ | ≤ 0.2
34 | RYGD | ≤ 0.2
35 | RYHT | 0.45
36 | RYQT | 0.381
37 | RYQF | ≤ 0.2
38 | RYGF | ≤ 0.2
39 | RYGC | ≤ 0.2
40 | RYQY | ≤ 0.2
41 | RYGS | 0.426
42 | TIRS | ≤ 0.2
43 | SHCW | ≤ 0.2
44 | PSRV | ≤ 0.2
45 | QMAC | ≤ 0.2
46 | DGSR | ≤ 0.2
47 | HLCR | ≤ 0.2
48 | TSRL | ≤ 0.2
49 | VDPI | ≤ 0.2
50 | VKWG | ≤ 0.2
51 | NFAR | ≤ 0.2
52 | TAGV | ≤ 0.2

Row | Variant | one-hybrid fitness for binding NBS DNA
53 | RRAM | 0.306
54 | RRFR | 0.728
55 | RRAG | 0.357
56 | RRAR | 0.757
57 | NERC | ≤ 0.2
58 | VQTI | ≤ 0.2
59 | RMTM | ≤ 0.2
60 | VKPG | ≤ 0.2
61 | MIPC | ≤ 0.2
62 | QSAR | 0.526
63 | QSAD | ≤ 0.2
64 | QPAR | ≤ 0.2
65 | QIAH | ≤ 0.2
66 | QIFR | 0.301
67 | QEAR | ≤ 0.2
68 | QCAR | 0.643
69 | QIAR | 0.397
70 | QSAH | ≤ 0.2
71 | PIRY | ≤ 0.2
72 | TWMC | ≤ 0.2
73 | IDTL | ≤ 0.2
74 | TIIR | ≤ 0.2
75 | NVDM | ≤ 0.2
76 | SALS | ≤ 0.2
77 | QLKH | 0.487
78 | QSKN | 0.359

Row | Variant | one-hybrid fitness for binding NBS DNA
79 | QLKP | ≤ 0.2
80 | QLKS | 0.573
81 | QCKN | 0.445
82 | QLVH | ≤ 0.2
83 | QLKD | ≤ 0.2
84 | QLKQ | 0.331
85 | QLVS | ≤ 0.2
86 | QLVN | ≤ 0.2
87 | QPKN | ≤ 0.2
88 | QLKN | 0.365
89 | HLWL | ≤ 0.2
90 | WMPR | ≤ 0.2
91 | DMKY | ≤ 0.2
92 | PLDP | ≤ 0.2
93 | TIRA | ≤ 0.2
94 | EGSN | ≤ 0.2
95 | LRCP | ≤ 0.2
96 | GCSF | ≤ 0.2
97 | HDFR | ≤ 0.2
98 | DATM | ≤ 0.2
99 | TSVL | ≤ 0.2
100 | CRHF | ≤ 0.2
101 | RHIT | 0.243
102 | RHLT | 0.33
103 | RDQT | ≤ 0.2
104 | RSQT | 0.418

Row | Variant | one-hybrid fitness for binding NBS DNA
105 | RHQT | 0.39
106 | RHRT | 0.583
107 | RHYT | 0.287
108 | RHPT | ≤ 0.2
109 | RAQC | ≤ 0.2
110 | RAQT | 0.395
111 | RAQP | ≤ 0.2
112 | RFQT | 0.242
113 | CHYG | ≤ 0.2
114 | ASMD | ≤ 0.2
115 | FIRR | ≤ 0.2
116 | MIQP | ≤ 0.2
117 | RIQT | 0.329
118 | RCQT | 0.513
119 | RPQT | ≤ 0.2
120 | QRKA | 0.692
121 | QRVA | 0.511
122 | NRKA | ≤ 0.2
123 | QPVA | ≤ 0.2
124 | DRKA | ≤ 0.2
125 | QCVA | 0.298
126 | TSKG | ≤ 0.2
127 | PRAV | ≤ 0.2
128 | TDDT | ≤ 0.2
129 | IQLF | ≤ 0.2
130 | LTEG | ≤ 0.2

Row | Variant | one-hybrid fitness for binding NBS DNA
131 | QNVR | ≤ 0.2
132 | QNRR | 0.439
133 | QNKR | 0.504
134 | QNYR | 0.203
135 | QNDR | ≤ 0.2
136 | QNKN | ≤ 0.2
137 | MEGC | ≤ 0.2
138 | QCHA | 0.422
139 | QRHA | 0.629
140 | QSHA | 0.275
141 | QKHA | 0.28
142 | QPHA | ≤ 0.2
143 | QIHA | 0.201
144 | ADPD | ≤ 0.2
145 | TEMV | ≤ 0.2
146 | FTMS | ≤ 0.2
147 | MEGT | ≤ 0.2
148 | APSI | ≤ 0.2
149 | RVGD | ≤ 0.2
150 | RVGS | 0.463
151 | RVGR | 0.491
152 | RVGH | ≤ 0.2
153 | RVGT | 0.491
154 | RVGM | ≤ 0.2
155 | RVGF | ≤ 0.2

Reference: a collection of fitness landscapes (doi:10.1016/j.celrep.2020.107928)
